Records with an inconclusive call do not appear. The source made the active and inactive calls. Unless noted, calls come from the whole dose curve; as a rule, active = well fitted curve in the direction sought with a large enough effect in the repeat runs; inconclusive = weak or mixed curves; inactive = no such curve, though single readings can be large; an effect the other way counts as inactive or inconclusive.
Experiments:
[1] = qHTS assay to identify small molecule agonists of the constitutive androstane receptor (CAR) signaling pathway - cell viability counter screen (AID 1224836); note: nearly all actives have a fitted effect of over 45% in size; note: potency is the fitted concentration of half-maximal effect
Method in brief: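 Cell viability multiplexed with the CAR agonist screen: CellTiter-Fluor fluorescence after 23 hr at 37 C. HepG2-CYP2B6-hCAR cells got compounds at 15 concentrations with PK11195 at 0.75 uM final.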

[2] = qHTS assay to identify small molecule antagonists of the constitutive androstane receptor (CAR) signaling pathway - cell viability counter screen (AID 1224837); note: nearly all actives have a fitted effect of over 45% in size; note: potency is the fitted concentration of half-maximal effect
Method in brief: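 Cells are seeded, rested 4 hr at 37 C/5% CO2, dosed with compound (15-point series) and 50 nM CITCO, incubated a further 23 hr, and then CellTiter-Fluor reagent is added before fluorescence is read. The line is HepG2 with stable hCAR and CYP2B6-2.2kb.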

[3] = qHTS assay to identify small molecule antagonists of the estrogen related receptor signaling pathway with the pleiotropic PPARgamma coactivator (PGC) from Tox21 10K library - cell viability counter screen (AID 1224840; active = well fitted cell-killing curve with a large enough effect in the repeat runs, not every such curve was filed as active; note: nearly all actives have a fitted effect of over 40% in size; note: potency is the fitted concentration of half-maximal effect)
Method in brief: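 Cell viability is measured by CellTiter-Fluor fluorescence in PGC/ERR cells that receive compounds after a 6-hour attachment period and are then incubated 17.5 hours at 37 C.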

[4] = qHTS assay to identify small molecule agonists of the estrogen related receptor signaling pathway with the pleiotropic PPARgamma coactivator (PGC) from Tox21 10K library (AID 1224842); note: nearly all actives have a fitted effect of over 15% in size; note: potency is the fitted concentration of half-maximal effect
Method in brief: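 PGC/ERR reporter cell line, 2,000 cells per well, incubated 6 h at 37 C before 23 nL compound in DMSO was added. After 18 h at 37 C, One-Glo luminescence read following 30 min at room temperature.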

[5] = qHTS assay to identify small molecule agonists of the hypoxia (HIF-1) signaling pathway - cell viability counter screen (AID 1224844; calls by dose curve; note: nearly all actives have a fitted effect of over 50% in size)
Method in brief: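 Viability counter screen: HRE-bla ME-180 cells plated 5 hrs before compound addition, treated 17 hrs at 37C and 5% CO2, then CellTiter-Glo added after the FRET reporter read; luminescence after 30 min.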

[6] = qHTS assay to identify small molecule agonists of the hypoxia (HIF-1) signaling pathway (AID 1224846; active = well fitted activation curve with a large enough effect in the signal ratio in the repeat runs, not every such curve was filed as active; the % refers to the signal ratio)
Method in brief: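 Agonist mode reporter screen. ME-180 cells stably expressing bla under HRE control received test compounds in DMSO for 17 hrs (37C, 5% CO2), and beta-lactamase activity was then detected with the CCF4-AM FRET substrate.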

[7] = qHTS assay to identify small molecule agonists of H2AX - cell viability counter screen (AID 1224847; calls by dose curve; note: nearly all actives have a fitted effect of over 30% in size; note: potency is the fitted concentration of half-maximal effect)
Method in brief: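 Counter-screen for viability: CellTiter-Glo ATP luminescence read after 3 h compound treatment (15-point titration, 0.76% DMSO final) of CHO-K1 cells at 37C, with 30 min room-temperature reagent incubation.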

[8] = qHTS assay to identify small molecule antagonists of the estrogen related receptor (ERR) signaling pathway from Tox21 library (AID 1224848); note: nearly all actives have a fitted effect of over 50% in size
Method in brief: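 Compounds dissolved in DMSO are pin-transferred onto ERR reporter cells (2,000 per well) that have settled for 6 h at 37 C. Plates then incubate 18 h at 37 C before ONE-Glo luciferase reagent and a luminescence read 30 min later.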

[9] = qHTS assay to identify small molecule agonists of the estrogen related receptor (ERR) signaling pathway from Tox21 library (AID 1224849; calls by dose curve; note: nearly all actives have a fitted effect of over 15% in size); details: ERR reporter cell line, ONE-Glo luciferase, 18 h
Method in brief: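 Quantitative HTS in agonist format: NTP ERR cell line, compounds transferred in DMSO after 6 h plating, 18 h incubation at 37 C, ONE-Glo luminescence endpoint.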

[10] = qHTS RealTime-Glo MT Cell Viability Assay in HepG2 cells - 24 hour (AID 1224867); note: nearly all actives have a fitted effect of over 50% in size
Method in brief: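 Luminescence read-out: viable HepG2 cells reduce a prosubstrate to a NanoLuc substrate, giving a signal proportional to live cell number. Reads taken at 0, 8, 16, 24, 32 and 40 h of compound exposure at 37 C.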

[11] = qHTS RealTime-Glo MT Cell Viability Assay in HEK293 cells - 32 hour (AID 1224868); note: nearly all actives have a fitted effect of over 50% in size; note: potency is the fitted concentration of half-maximal effect
Method in brief: (§1)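 Nonlytic real-time viability readout: viable cells convert prosubstrate to NanoLuc substrate, giving luminescence proportional to live cell number. HEK293, 600 cells/well, compound added after 5 h, continuous culture at 37 C.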

[12] = A CellTox Green Cytotoxicity Assay to monitor cytotoxicity in HEK293 cells - 0 hour (AID 1224869); note: nearly all actives have a fitted effect of over 50% in size
Method in brief: (§2)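 Dead-cell fluorescence measured kinetically: asymmetric cyanine dye, HEK293, 600 cells/well, 5 h settle, 23 nL cpd/DMSO, 37 C, reads 0–40 h every 8 h.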

[13] = qHTS RealTime-Glo MT Cell Viability Assay in HepG2 cells - 40 hour (AID 1224870); note: nearly all actives have a fitted effect of over 50% in size
Method in brief: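 HepG2 cells (600/well) mixed with RealTime-Glo MT reagent, settled 5 h at 37 C/5% CO2 before compound addition. Nonlytic NanoLuc luminescence from viable-cell prosubstrate reduction read repeatedly during 40 h treatment at 37 C.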

[14] = A CellTox Green Cytotoxicity Assay to monitor cytotoxicity in HEK293 cells - 40 hour (AID 1224871); note: nearly all actives have a fitted effect of over 45% in size
Method in brief: as §2

[15] = qHTS RealTime-Glo MT Cell Viability Assay in HEK293 cells - 16 hour (AID 1224872); note: nearly all actives have a fitted effect of over 50% in size; note: potency is the fitted concentration of half-maximal effect
Method in brief: as §1

[16] = biological target: Nuclear receptor subfamily 1 group I member 3 (Homo sapiens) (UniProt Q14994); experiment: qHTS assay to identify small molecule agonists of the constitutive androstane receptor (CAR) signaling pathway (AID 1224839);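 note: HepG2 cells stably carrying human CAR and a CYP2B6 luciferase reporter; nearly all actives have a fitted effect of over 15% in size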
Method in brief: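 Luminescent ONE-Glo read-out after 24 hr, 37 C exposure of double-stable HepG2-CYP2B6-hCAR reporter cells to a 15-point compound series, in the presence of 0.75 uM PK11195 (final).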

[17] = qHTS assay to identify small molecule antagonists of the estrogen related receptor signaling pathway with the pleiotropic PPARgamma coactivator (PGC) from Tox21 10K library (AID 1224841; call rule not given here; note: potency is the fitted concentration of half-maximal effect)
Method in brief: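 Cells stably carrying the PGC/ERR reporter, seeded at 2,000 per well, received pin-transferred compounds 6 h post-plating. Exposure lasted 18 h at 37 C. Signal: One-Glo luminescence.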

[18] = biological target: Thyrotropin receptor (Homo sapiens) (UniProt P16473); experiment: qHTS assay to identify small molecule agonists of the thyroid stimulating hormone receptor (TSHR) signaling pathway (AID 1224843; calls by dose curve; note: nearly all actives have a fitted effect of over 45% in size)
Method in brief: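 HEK293/TSHR, 800 cells/well; cpd 30 min RT; add cAMP-d2 + anti-cAMP-cryptate, 1 h RT; fluorescence read on plate reader. 15-pt titration, n=3.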

[19] = qHTS assay to identify small molecule agonists of H2AX (AID 1224845; active = well fitted activation curve with a large enough effect in the signal ratio in the repeat runs, not every such curve was filed as active; the % refers to the signal ratio)
Method in brief: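 Wild-type CHO-K1 cells, plated overnight, exposed 3hr at 37C to 15 concentrations (0.76% DMSO final). Lysed, then HTRF anti-pH2AX (S139) cryptate and anti-H2AX-d2 antibodies, 24 hr room temperature; 665/620 nm emission read.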

[20] = biological target: Nuclear receptor subfamily 1 group I member 3 (Homo sapiens) (UniProt Q14994); experiment: qHTS assay to identify small molecule antagonists of the constitutive androstane receptor (CAR) signaling pathway (AID 1224838);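 note: HepG2 cells stably expressing hCAR with CYP2B6 luciferase reporter stimulated by CITCO; nearly all actives have a fitted effect of over 40% in size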
Method in brief: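 Luminescence from a CYP2B6-2.2kb promoter reporter in hCAR-expressing HepG2 cells reflects CAR signaling. Cells received compounds at 15 concentrations and 50 nM CITCO (final), then incubated 24 h at 37 C/5% CO2.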
% is set by controls: 0 for no effect and ±100 for the full control effect.

Sequence of Thyrotropin receptor (Homo sapiens) (P16473 whole entry, looked up): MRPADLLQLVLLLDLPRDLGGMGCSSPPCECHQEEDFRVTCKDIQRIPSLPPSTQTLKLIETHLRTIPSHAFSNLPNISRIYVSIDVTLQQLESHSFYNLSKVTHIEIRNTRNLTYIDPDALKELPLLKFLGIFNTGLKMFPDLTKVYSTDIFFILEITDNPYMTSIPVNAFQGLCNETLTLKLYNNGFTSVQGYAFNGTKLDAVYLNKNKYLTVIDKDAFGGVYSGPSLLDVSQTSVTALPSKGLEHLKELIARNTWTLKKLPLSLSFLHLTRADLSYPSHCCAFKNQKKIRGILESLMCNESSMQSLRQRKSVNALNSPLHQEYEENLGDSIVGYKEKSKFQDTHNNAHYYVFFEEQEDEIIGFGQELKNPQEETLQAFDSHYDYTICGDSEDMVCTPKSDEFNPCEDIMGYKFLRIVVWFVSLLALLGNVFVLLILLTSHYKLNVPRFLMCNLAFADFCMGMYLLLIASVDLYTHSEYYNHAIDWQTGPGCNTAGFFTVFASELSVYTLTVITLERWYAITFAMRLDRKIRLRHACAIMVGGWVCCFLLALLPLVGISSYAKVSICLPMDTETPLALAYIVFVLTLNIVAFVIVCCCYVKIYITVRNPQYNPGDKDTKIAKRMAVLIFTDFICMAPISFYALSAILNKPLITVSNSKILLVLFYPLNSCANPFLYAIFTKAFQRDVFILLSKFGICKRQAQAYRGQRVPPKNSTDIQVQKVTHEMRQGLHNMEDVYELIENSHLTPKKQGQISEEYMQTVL
Sequence of Nuclear receptor subfamily 1 group I member 3 (Homo sapiens) (Q14994 whole entry, looked up): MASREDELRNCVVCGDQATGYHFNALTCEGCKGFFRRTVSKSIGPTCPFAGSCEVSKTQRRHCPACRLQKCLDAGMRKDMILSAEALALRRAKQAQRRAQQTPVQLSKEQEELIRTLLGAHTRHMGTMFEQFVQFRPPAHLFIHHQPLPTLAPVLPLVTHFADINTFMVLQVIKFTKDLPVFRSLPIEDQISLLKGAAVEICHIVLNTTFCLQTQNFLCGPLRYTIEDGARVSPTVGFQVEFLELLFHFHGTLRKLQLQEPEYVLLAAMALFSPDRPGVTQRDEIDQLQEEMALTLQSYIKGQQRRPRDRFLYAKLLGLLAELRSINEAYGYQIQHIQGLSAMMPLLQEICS

O=C1C(c2[nH]c3ccc(S(=O)(=O)O)cc3c2O)=Nc2ccc(S(=O)(=O)O)cc21
inactive: Potency [1] | Potency [2] | Potency [3] | Potency [4] | Potency [5] | Potency [6] | Potency [7] | Potency [8] | activity change, positive = activation ([9]; at 92.4 µM (top of the series)) -7.96% | Potency [10] | Potency [11] | Potency [12] | Potency [13] | Potency [14] | Potency [15]

O=C(Nc1ccc2c(O)c(N=Nc3ccc(N=Nc4ccc(S(=O)(=O)O)cc4)cc3)c(S(=O)(=O)O)cc2c1)c1ccccc1
inactive: Potency [16] | Potency [18] | Potency [5] | activity change, positive = activation ([9]; at 92.4 µM (top of the series)) -30% | Potency [11] | Potency [12] | Potency [14] | Potency [15]
active: Potency [1] 24.3 µM | Potency [2] 27.3 µM | Potency [3] 24.3 µM | Potency [17] 27.3 µM | Potency [7] 50.5 µM

NC(=O)c1cccc([N+](=O)[O-])c1
inactive: Potency [1] | Potency [2] | Potency [3] | Potency [18] | Potency [5] | Potency [19] | Potency [6] | Potency [7] | Potency [10] | Potency [11] | Potency [12] | Potency [13] | Potency [14] | Potency [15]

C[Si](Cl)(c1ccccc1)c1ccccc1
inactive: Potency [1] | Potency [2] | Potency [20] | Potency [3] | Potency [17] | Potency [18] | Potency [5] | Potency [19] | Potency [6] | activity change, positive = activation ([9]; at 92.4 µM (top of the series)) -19% | Potency [10] | Potency [12] | Potency [13]

OC[C@H]1O[C@H](O[C@H]2O[C@H](CO)[C@@H](O)[C@H](O)[C@H]2O)[C@H](O)[C@@H](O)[C@@H]1O
inactive: Potency [1] | Potency [2] | Potency [3] | Potency [17] | Potency [4] | Potency [18] | Potency [5] | Potency [19] | Potency [6] | Potency [7] | Potency [8] | activity change, positive = activation ([9]; at 92.4 µM (top of the series)) 8.53% | Potency [10] | Potency [11] | Potency [12] | Potency [13] | Potency [14] | Potency [15]

Cc1c(N)cccc1C(F)(F)F
inactive: Potency [1] | Potency [2] | Potency [3] | Potency [17] | Potency [4] | Potency [18] | Potency [5] | Potency [19] | Potency [6] | Potency [7] | Potency [8] | activity change, positive = activation ([9]; at 42.5 µM (top of the series)) 6.86% | Potency [10] | Potency [11] | Potency [12] | Potency [13] | Potency [14] | Potency [15]

CC1=Nc2ccccc2C1(C)C
inactive: Potency [1] | Potency [2] | Potency [3] | Potency [17] | Potency [18] | Potency [5] | Potency [6] | Potency [8] | Potency [10] | Potency [12] | Potency [14] | Potency [15]
active: Potency [4] 30.7 µM | Potency [7] 89.9 µM

Nc1ccc(Oc2ccc(Cl)cc2)cc1
active: Potency [11] 21.4 µM | Potency [15] 21.4 µM
inactive: Potency [1] | Potency [2] | Potency [20] | Potency [3] | Potency [17] | Potency [4] | Potency [18] | Potency [5] | Potency [6] | activity change, positive = activation ([9]; at 92.4 µM (top of the series)) -19.3% | Potency [10] | Potency [12] | Potency [13] | Potency [14]

Reference: PubChem BioAssay (Tox21)
